High-throughput results deposited in PubChem BioAssay by Fisher Drug Discovery Resource Center.
The full list was thinned out, with hits kept by preference.
mcGAS MS inh: inhibitors of mouse cGAS; AID 1259397; Q8C6L5; inhibition, % at 12.5 µM; recombinant mouse cGAS, cGAMP by RapidFire MS; 0.18% of 130,000 active;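 active = inhibition of cGAS enzyme activity at or above 60%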;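 also: enzyme stimulated by 45 bp dsDNA with ATP and GTP substrates; cGAMP share of summed cGAMP plus half ATP and half GTP signals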
Target sequence (Q8C6L5 whole entry, looked up): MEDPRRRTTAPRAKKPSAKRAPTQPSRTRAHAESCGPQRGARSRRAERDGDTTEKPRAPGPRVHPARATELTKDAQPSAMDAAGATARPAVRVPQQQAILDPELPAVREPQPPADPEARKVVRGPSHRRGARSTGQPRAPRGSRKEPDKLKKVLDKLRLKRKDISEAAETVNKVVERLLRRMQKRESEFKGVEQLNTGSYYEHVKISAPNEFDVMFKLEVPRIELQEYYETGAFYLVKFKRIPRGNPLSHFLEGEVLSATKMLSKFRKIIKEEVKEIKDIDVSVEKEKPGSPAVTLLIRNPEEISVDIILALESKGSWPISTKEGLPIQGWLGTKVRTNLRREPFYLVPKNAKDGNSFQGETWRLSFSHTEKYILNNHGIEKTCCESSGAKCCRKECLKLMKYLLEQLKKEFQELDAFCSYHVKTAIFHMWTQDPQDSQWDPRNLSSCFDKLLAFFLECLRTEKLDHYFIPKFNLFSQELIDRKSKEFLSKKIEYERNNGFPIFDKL
* marks the source's active call; other numbers are inactive results; ! = repeats disagree.

SMILES | mcGAS MS inh
COc1ccc(-c2nc3oc4ccccc4c(=O)c3c(=O)n2Cc2ccccc2)cc1 | -11
CC1Sc2ccccc2N(Cc2ccccc2Cl)C1=O (stereo not given) | 69*
CC(CNC(=O)OC(C)(C)C)N(C)C(=O)c1scnc1Cl (stereo not given) | -5
N#Cc1cccc(NC(=O)N2CCCCC2Cc2ccccc2)c1 (stereo not given) | -11
CC(C)c1nc(NC(=O)c2cn(Cc3cccs3)nn2)n[nH]1 | -5
CC[n+]1c(-c2ccccc2)c2cc(N)ccc2c2ccc(N)cc21 | 97*!
N#Cc1cc(I)c(O)c([N+](=O)[O-])c1 | 95*
N#Cc1ccccc1NC(=O)c1c(-c2ccccc2)c(-c2ccccc2)n[nH]c1=O | -3
O=C1Nc2ccc(Br)cc2C1=c1sc2nc3ccccc3n2c1=O | 4
C/C(=N\N1CCN(C)CC1)c1c(C(F)(F)F)[nH]n(-c2nc3ccccc3s2)c1=O | -2
CCN1C(=O)c2ccccc2N2C(=O)CCC12C(=O)N(C)Cc1ccc(Cl)cc1Cl (stereo not given) | -4
Cc1ccccc1OCCn1cnc2cc(F)ccc2c1=O | 1
Cc1cc(N2CCCC(c3nn(C)c(=O)n3-c3ccccc3)C2)nc(N)n1 (stereo not given) | -17
C/C(=N/Nc1nc(Cl)c(C#N)c(Cl)c1Cl)c1ccc(N)cc1 | 39
Cc1ccc(CNC(=O)C2CCN(c3ccc(Cl)nn3)CC2)n1C | 7
CC(c1ccccc1)N1CCC(NCC2(c3ccccc3)CCOCC2)C1 (stereo not given) | -6
CN(CC(=O)Nc1cc(F)cc(F)c1)Cc1cnc2ccccn12 | -4
CCOC(=O)CCC(=O)OC1C(OC2C(C)C(OC3CC(C)(OC)C(O)C(C)O3)C(C)C(=O)OC(CC)C(C)(O)C(O)C(C)C(=O)C(C)CC2(C)O)OC(C)CC1N(C)C (stereo not given) | 99*
COc1ccc(Cl)c2sc(N(CCN(C)C)C(C)=O)nc12 | -4
N#Cc1cccc(NC(=O)N2CCN(c3ccc(C#N)cc3F)CC2)c1 | -1
Cc1ccc(C=Cc2sc3ccccc3[n+]2CCCS(=O)(=O)O)cc1 | 86*
O=c1c(O)c(-c2ccc(O)c(O)c2)oc2c(O[C@@H]3O[C@H](CO)[C@H](O)[C@@H](O)[C@H]3O)c(O)cc(O)c12 | 1
Cc1cc(O)c(C=O)c(O)c1C(=O)O | 82*
O=C1[C@H]2C[C@H]2C(=O)N1CCc1c[nH]c2ccccc12 | 2
N#Cc1c(-c2ccco2)[nH]c(=S)[nH]c1=O | 13
Cc1cc(CC(=O)NC(C#N)c2ccc(Cl)cc2)no1 (stereo not given) | -5
CCn1c(C)cc(O)c(C(c2cccs2)N2CCC(C)CC2)c1=O (stereo not given) | -6
Cc1oc(C)c(C(=O)Nc2cccc(N3CCCC3=O)c2)c1C | -3
c1sc(NCC2CCCO2)nc1C12CC3CC(CC(C3)C1)C2 (stereo not given) | -6
